# PubChem BioAssay (Tox21)
# Values joined by “and” are separate entries in the source; they are usually repeats but may differ in a detail not shown here. Equal values may be shown once. Records with an inconclusive call do not appear. Where a call stands in place of a potency, no number is given. Some structures have more than one record in an assay (separate samples or runs), and their calls can disagree. Active and inactive are the calls of the source. Unless noted, calls follow the shape of the dose curve; as a rule, active = well fitted curve in the direction sought with a large enough effect in the repeat runs; inconclusive = weak or mixed curves; inactive = no such curve, though single readings can be large; an effect the other way counts as inactive or inconclusive.
# Legend:
# [1] = target: Retinoic acid receptor RXR-alpha (Homo sapiens) (UniProt P19793); experiment: qHTS assay to identify small molecule agonists of the RXR signaling pathway (AID 1159527; calls by dose curve; also: nearly all actives have a fitted effect of over 35% in size; also: potency is read from the fitted curve at half-maximal effect)
# Chain of Retinoic acid receptor RXR-alpha (Homo sapiens) (P19793 whole entry, looked up): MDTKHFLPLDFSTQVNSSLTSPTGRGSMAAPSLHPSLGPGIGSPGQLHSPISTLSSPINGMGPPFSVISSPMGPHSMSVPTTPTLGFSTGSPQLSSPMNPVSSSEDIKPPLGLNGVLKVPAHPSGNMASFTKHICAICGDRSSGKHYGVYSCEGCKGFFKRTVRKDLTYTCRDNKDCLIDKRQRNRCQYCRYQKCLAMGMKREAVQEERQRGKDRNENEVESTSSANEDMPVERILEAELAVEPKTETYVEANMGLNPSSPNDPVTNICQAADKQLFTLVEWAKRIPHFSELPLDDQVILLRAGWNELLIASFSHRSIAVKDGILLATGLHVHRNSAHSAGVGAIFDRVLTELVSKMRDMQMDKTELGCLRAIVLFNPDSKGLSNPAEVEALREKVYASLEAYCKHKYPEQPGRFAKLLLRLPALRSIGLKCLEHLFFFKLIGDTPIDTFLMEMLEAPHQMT
# Procedure, shortened: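 Cells plated at 2,000/well, rested 5 hr at 37 C, pin-dosed with DMSO compound solutions, incubated 16 hr, then loaded with B/G FRET substrate for 2 hr at RT before dual-emission fluorescence reading.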
# [2] = qHTS assay to identify small molecule agonists of the RXR signaling pathway - cell viability counter screen (AID 1159529); also: nearly all actives have a fitted effect of over 50% in size; also: potency is read from the fitted curve at half-maximal effect
# Procedure, shortened: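 Steps: seed RXR-alpha-UAS-bla HEK 293T cells in assay medium containing 2% charcoal-stripped FBS; incubate 5 hr; add compounds in DMSO; incubate 16 hr at 37 C; after the bla read, add CellTiter-Glo and read luminescence at 30 min.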
# [3] = qHTS assay to identify small molecule antagonists of the retinoid acid receptor (RAR) signaling pathway - cell viability counter screen (AID 1159551); also: nearly all actives have a fitted effect of over 35% in size; also: potency is read from the fitted curve at half-maximal effect
# Procedure, shortened: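 C3RL4 RARE-luciferase cells, 1,000/well, incubated overnight, then dosed with compound plus 1 uM retinol (final). After 6 hr at 37 C, viability read by CellTiter-Glo ATP luminescence following 30 min at room temperature.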
# [4] = qHTS assay to identify small molecule antagonists of the estrogen related receptor (ERR) signaling pathway from Tox21 library - cell viability counter screen (AID 1224834); also: nearly all actives have a fitted effect of over 30% in size; also: potency is read from the fitted curve at half-maximal effect
# Procedure, shortened: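 ERR reporter cells, 2,000 per well, rested 6 h, then exposed to compound in DMSO for 17.5 hours at 37 C. Viability read as fluorescence after 30 min with CellTiter-Fluor.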
# [5] = qHTS assay to identify small molecule agonists of the constitutive androstane receptor (CAR) signaling pathway - cell viability counter screen (AID 1224836); also: nearly all actives have a fitted effect of over 45% in size; also: potency is read from the fitted curve at half-maximal effect
# Procedure, shortened: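 Cells were seeded and incubated 4 hrs. Compounds were added across 15 concentrations together with PK11195 at 0.75 uM final. Plates were incubated 23 hrs at 37 C. CellTiter-Fluor was added and fluorescence measured.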
# [6] = qHTS assay to identify small molecule antagonists of the estrogen related receptor signaling pathway with the pleiotropic PPARgamma coactivator (PGC) from Tox21 10K library - cell viability counter screen (AID 1224840; active = well fitted cell-killing curve with a large enough effect in the repeat runs, not every such curve was filed as active; also: nearly all actives have a fitted effect of over 40% in size; also: potency is read from the fitted curve at half-maximal effect)
# Procedure, shortened: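 PGC/ERR cells (2,000/well) plated 6 h, then compound-treated for 17.5 h at 37 C. Viability measured by CellTiter-Fluor fluorescence after 30 min at 37 C, multiplexed with the pathway assay.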
# [7] = qHTS assay to identify small molecule antagonists of the retinoic acid receptor (RAR) signaling pathway (AID 1159552; also: potency is read from the fitted curve at half-maximal effect; nearly all actives have a fitted effect of over 50% in size)
# Procedure, shortened: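 Retinol at 1 uM final stimulated RARE-luciferase expression in C3RL4 cells exposed to test compounds for 6 hr at 37 C. Reduced luminescence, read 30 min after detection reagent, indicated pathway antagonism.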
# [8] = target: Nuclear receptor subfamily 1 group I member 3 (Homo sapiens) (UniProt Q14994); experiment: qHTS assay to identify small molecule antagonists of the constitutive androstane receptor (CAR) signaling pathway (AID 1224838); also: nearly all actives have a fitted effect of over 40% in size; also: potency is read from the fitted curve at half-maximal effect
# Chain of Nuclear receptor subfamily 1 group I member 3 (Homo sapiens) (Q14994 whole entry, looked up): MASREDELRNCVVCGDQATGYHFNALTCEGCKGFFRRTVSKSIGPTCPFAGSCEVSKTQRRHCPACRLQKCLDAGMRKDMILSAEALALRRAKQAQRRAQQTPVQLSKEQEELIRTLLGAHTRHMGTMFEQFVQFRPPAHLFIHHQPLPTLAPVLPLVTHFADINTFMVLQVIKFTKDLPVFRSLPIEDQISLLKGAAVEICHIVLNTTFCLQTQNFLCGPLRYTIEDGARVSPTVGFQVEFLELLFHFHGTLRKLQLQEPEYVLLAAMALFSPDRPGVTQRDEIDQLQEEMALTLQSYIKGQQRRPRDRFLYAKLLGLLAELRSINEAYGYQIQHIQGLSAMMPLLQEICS
# Procedure, shortened: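 HepG2 cells stably carrying hCAR and a CYP2B6-2.2kb luciferase reporter, seeded 4 hrs before compound (15 concentrations). Stimulated with 50 nM CITCO for 24 hr at 37 C. ONE-Glo luminescence read after 30 min at room temperature.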
# [9] = target: Nuclear receptor subfamily 1 group I member 3 (Homo sapiens) (UniProt Q14994); experiment: qHTS assay to identify small molecule agonists of the constitutive androstane receptor (CAR) signaling pathway (AID 1224839); also: nearly all actives have a fitted effect of over 15% in size; also: potency is read from the fitted curve at half-maximal effect
# Procedure, shortened: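 Cells were plated and incubated 4 hrs, then dosed with compounds at 15 concentrations. PK11195 was added to 0.75 uM final. After 24 hrs at 37 C, luciferase luminescence was measured.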
# [10] = qHTS assay to identify small molecule antagonists of the estrogen related receptor signaling pathway with the pleiotropic PPARgamma coactivator (PGC) from Tox21 10K library (AID 1224841; call rule not given here; also: potency is read from the fitted curve at half-maximal effect; actives are mostly falling curves and most rising ones were filed inactive; nearly all actives have a fitted effect of over 50% in size)
# Procedure, shortened: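 PGC/ERR cell line, 2,000 cells/well, pre-incubated 6 hours at 37 C, then exposed to compounds for 18 hours at 37 C; luciferase read with One-Glo luminescence after 30 min at room temperature.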
# [11] = qHTS assay to identify small molecule agonists of the estrogen related receptor signaling pathway with the pleiotropic PPARgamma coactivator (PGC) from Tox21 10K library (AID 1224842); also: nearly all actives have a fitted effect of over 15% in size
# Procedure, shortened: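 PGC/ERR reporter cells (NTP line) were seeded 2,000 per well, rested 6 h at 37 C/5% CO2, then pin-dosed with compounds in DMSO for 18 h at 37 C; luciferase read by One-Glo luminescence after 30 min at room temperature.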
# [12] = qHTS assay to identify small molecule agonists of the retinoic acid receptor (RAR) signaling pathway (AID 1159553); also: potency is read from the fitted curve at half-maximal effect
# Procedure, shortened: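 C3RL4 RARE-luciferase cells were seeded at 1,000/well and grown overnight at 37 C, then exposed to compounds for 6 hr at 37 C, 5% CO2. Luciferase reagent was added and luminescence was read after 30 min at room temperature.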
# [13] = target: Luciferin 4-monooxygenase (Photinus pyralis) (UniProt P08659); experiment: qHTS assay to identify small molecule inhibitors of firefly luciferase (AID 1224835); also: series mostly up to about 120 µM; nearly all actives have a fitted effect of over 25% in size
# Chain of Luciferin 4-monooxygenase (Photinus pyralis) (P08659 whole entry, looked up): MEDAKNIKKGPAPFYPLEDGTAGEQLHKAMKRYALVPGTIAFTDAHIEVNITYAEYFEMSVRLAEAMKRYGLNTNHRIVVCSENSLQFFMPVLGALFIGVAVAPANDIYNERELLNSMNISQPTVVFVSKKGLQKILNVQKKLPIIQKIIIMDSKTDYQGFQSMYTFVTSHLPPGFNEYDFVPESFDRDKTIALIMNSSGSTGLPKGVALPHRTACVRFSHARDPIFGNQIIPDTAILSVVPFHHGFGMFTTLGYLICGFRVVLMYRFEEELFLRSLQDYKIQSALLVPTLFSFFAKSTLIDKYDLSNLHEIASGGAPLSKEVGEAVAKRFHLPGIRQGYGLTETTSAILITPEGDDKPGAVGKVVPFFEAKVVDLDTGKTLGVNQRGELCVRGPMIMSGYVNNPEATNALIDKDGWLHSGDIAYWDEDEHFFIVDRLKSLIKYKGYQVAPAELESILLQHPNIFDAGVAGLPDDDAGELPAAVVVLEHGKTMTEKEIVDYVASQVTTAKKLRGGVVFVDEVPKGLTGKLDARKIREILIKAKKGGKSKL
# Procedure, shortened: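 Quantitative HTS format; KM concentrations of both substrates. Purified P. pyralis FLuc activity quantified from luminescence images.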
# [14] = qHTS assay to identify small molecule antagonists of the constitutive androstane receptor (CAR) signaling pathway - cell viability counter screen (AID 1224837); also: series mostly up to about 92 µM; nearly all actives have a fitted effect of over 45% in size
# Procedure, shortened: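 HepG2 cells stably carrying hCAR and CYP2B6-2.2kb reporter, stimulated with 50 nM CITCO and compounds at 15 concentrations for 23 h at 37 C. Viability measured by CellTiter-Fluor fluorescence.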
SMILES,Potency [1],Potency [2],Potency [3],Potency [4],Potency [5],Potency [6],Potency [7],Potency [8],Potency [9],Potency [10],Potency [11],Potency [12],Potency [13],Potency [14]
CCOC(N)=O,inactive,inactive,inactive,inactive,inactive,inactive,,,,,,,,
CCCCCCCCCCCCCCCC[N+](C)(C)Cc1ccccc1,,17.9 µM (active) and 14 µM (active) and 4.25 µM (active),79.4 µM (active) and 62.2 µM (active) and 29.8 µM (active),63.1 µM (active) and 49.4 µM (active) and 23.7 µM (active),inactive,63.1 µM (active) and 49.4 µM (active) and inactive,56.2 µM (active) and 27.8 µM (active) and 23.7 µM (active),inactive,inactive,31.6 µM (active) and 24.8 µM (active) and 10.6 µM (active),inactive,,,
CCN(Cc1c(F)cccc1Cl)c1c([N+](=O)[O-])cc(C(F)(F)F)cc1[N+](=O)[O-],,9.77 µM (active),inactive,,inactive,inactive,,inactive,7.7 µM (active),,inactive,inactive,inactive,
F[B-](F)(F)F,inactive,inactive,inactive,inactive,inactive,inactive,,,,,,,,inactive
O=C1NS(=O)(=O)c2ccccc21,,inactive,inactive,inactive,inactive,inactive,,,,,,inactive,,
CN1[C@@H]2CC(OC(=O)[C@H](CO)c3ccccc3)C[C@H]1[C@@H]1O[C@@H]12 (stereo not given in full),,inactive,inactive,inactive,inactive,inactive,,inactive,inactive,,,,inactive,inactive
CN(C)C(=S)SC(=S)N(C)C,,5.02 µM (active) and 3.89 µM (active) and 1.9 µM (active),48.6 µM (active),1.98 µM (active) and 1.54 µM (active) and 1.68 µM (active),2.22 µM (active) and 1.72 µM (active) and 3.76 µM (active),,1.77 µM (active) and 1.93 µM (active) and 2.37 µM (active),1.25 µM (active) and 1.54 µM (active) and 2.37 µM (active),inactive,1.25 µM (active) and 1.22 µM (active) and 2.37 µM (active),inactive,0.668 µM (active),,
Cc1cc(=O)oc2cc(O)ccc12,43.6 µM (active),inactive,inactive,inactive,inactive,inactive,,inactive,inactive,,,,,
